# Reference: article PMC5540273 (PLoS ONE, 2017)
# Assays:
# Conditions in all cases: concentration: 1 μM, replicates: in singlicate; n = 1
# p38-beta = tested on: T1, p38-beta
# T1 construct: gene MAPK11
# p38-delta = tested on: p38-delta
# p38-gamma = tested on: T2, p38-gamma
# T2 construct: gene MAPK12
# 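Further: KINOMEscan kinase panel screen.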
SMILES,%Inh (p38-beta),%Inh (p38-delta),%Inh (p38-gamma)
Cl.Cl.c1ccc(-c2cc3ccncc3cc2OC2CCNCC2)cc1 [GSK1122999],0%,44%,40%
CNc1nccc(-c2c(-c3ccc(F)cc3)ncn2C2CCN(C)CC2)n1 [SB-222903],13%,9%,0%
CN1c2ccc(-c3ccc(C(=O)NCCO)cc3)cc2-c2[nH]ncc2S1(=O)=O,4%,9%,10%
O=C(NCCCN1CCCC1=O)c1cnc(NCc2cc(Cl)ccc2Cl)nc1NC1CCNCC1,0%,42%,18%
COc1ccc(-c2oc3ncnc(N)c3c2-c2ccc(OC)cc2)cc1 [SB-589132],0%,42%,8%
CNc1nccc(-c2c(-c3ccc(F)cc3)ncn2CCCN2CCOCC2)n1 [SB-222516],15%,0%,4%
Cn1cc(-c2ccc3c(c2)CCN3C(=O)Cc2cccc(C(F)(F)F)c2)c2c(N)ncnc21 [GSK2606414],0%,20%,2%
FC(F)(F)c1ccc(-c2nn3ncccc3c2-c2ccnc(Nc3cccc(C(F)(F)F)c3)n2)cc1 [GW828205],0%,3%,41%
Clc1cccc(-c2nc(Nc3ccncc3)c3ccccc3n2)c1 [GW873004],0%,17%,0%
COc1ccc(Nc2nccc(N3CCC(NC(=O)Nc4ccc5c(c4)OCO5)C3)n2)cc1 (stereo not drawn) [GSK1379745],0%,14%,3%
Fc1cccc(COc2ccc(Nc3ncnc4sc(-c5ccc[nH]5)cc34)cc2Cl)c1 [GW707818],4%,46%,7%
CC(C)(C)OC(=O)NC1CCCN(c2cc(-c3ccc4c(N)n[nH]c4c3)nc(N)n2)C1 (stereo not drawn) [GSK2286096],0%,47%,0%
